From ChEMBL document CHEMBL2218924, “A broad activity screen in support of a chemogenomic map for kinase signalling research and drug discovery” (Biochem J, 2013)

How the values were obtained:
[1] = target: Protein kinase C eta type (Homo sapiens) (UniProt P24723); settings: at 1 µM
[2] = target: Protein kinase C eta type (Homo sapiens) (UniProt P24723); settings: at 10 µM
[3] = target: Protein kinase C theta type (Homo sapiens) (UniProt Q04759); settings: at 1 µM
[4] = target: Protein kinase C theta type (Homo sapiens) (UniProt Q04759); settings: at 10 µM
[5] = target: T1, Protein kinase C iota type (Homo sapiens) (UniProt P41743); settings: at 1 µM
T1 sequence (whole entry): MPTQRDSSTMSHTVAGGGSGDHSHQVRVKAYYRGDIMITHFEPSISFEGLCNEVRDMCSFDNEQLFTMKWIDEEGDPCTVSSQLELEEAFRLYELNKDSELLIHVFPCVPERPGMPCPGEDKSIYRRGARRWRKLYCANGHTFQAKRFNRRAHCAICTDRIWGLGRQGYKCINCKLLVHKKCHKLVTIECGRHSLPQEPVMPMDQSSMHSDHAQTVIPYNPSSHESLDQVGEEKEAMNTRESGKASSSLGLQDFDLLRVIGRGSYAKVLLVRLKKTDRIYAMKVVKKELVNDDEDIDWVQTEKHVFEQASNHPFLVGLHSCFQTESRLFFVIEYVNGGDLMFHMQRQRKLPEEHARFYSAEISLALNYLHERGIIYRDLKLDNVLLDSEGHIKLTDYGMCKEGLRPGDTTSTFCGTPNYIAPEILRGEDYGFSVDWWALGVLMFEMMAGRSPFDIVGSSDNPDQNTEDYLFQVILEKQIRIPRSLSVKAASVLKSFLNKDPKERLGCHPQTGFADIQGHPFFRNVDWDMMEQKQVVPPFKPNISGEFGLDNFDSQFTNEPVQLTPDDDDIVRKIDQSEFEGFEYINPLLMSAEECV

[6] = target: T1, Protein kinase C iota type (Homo sapiens); settings: at 10 µM
[7] = target: T2, Serine/threonine-protein kinase D1 (Homo sapiens) (UniProt Q15139); settings: at 1 µM
T2 sequence (whole entry): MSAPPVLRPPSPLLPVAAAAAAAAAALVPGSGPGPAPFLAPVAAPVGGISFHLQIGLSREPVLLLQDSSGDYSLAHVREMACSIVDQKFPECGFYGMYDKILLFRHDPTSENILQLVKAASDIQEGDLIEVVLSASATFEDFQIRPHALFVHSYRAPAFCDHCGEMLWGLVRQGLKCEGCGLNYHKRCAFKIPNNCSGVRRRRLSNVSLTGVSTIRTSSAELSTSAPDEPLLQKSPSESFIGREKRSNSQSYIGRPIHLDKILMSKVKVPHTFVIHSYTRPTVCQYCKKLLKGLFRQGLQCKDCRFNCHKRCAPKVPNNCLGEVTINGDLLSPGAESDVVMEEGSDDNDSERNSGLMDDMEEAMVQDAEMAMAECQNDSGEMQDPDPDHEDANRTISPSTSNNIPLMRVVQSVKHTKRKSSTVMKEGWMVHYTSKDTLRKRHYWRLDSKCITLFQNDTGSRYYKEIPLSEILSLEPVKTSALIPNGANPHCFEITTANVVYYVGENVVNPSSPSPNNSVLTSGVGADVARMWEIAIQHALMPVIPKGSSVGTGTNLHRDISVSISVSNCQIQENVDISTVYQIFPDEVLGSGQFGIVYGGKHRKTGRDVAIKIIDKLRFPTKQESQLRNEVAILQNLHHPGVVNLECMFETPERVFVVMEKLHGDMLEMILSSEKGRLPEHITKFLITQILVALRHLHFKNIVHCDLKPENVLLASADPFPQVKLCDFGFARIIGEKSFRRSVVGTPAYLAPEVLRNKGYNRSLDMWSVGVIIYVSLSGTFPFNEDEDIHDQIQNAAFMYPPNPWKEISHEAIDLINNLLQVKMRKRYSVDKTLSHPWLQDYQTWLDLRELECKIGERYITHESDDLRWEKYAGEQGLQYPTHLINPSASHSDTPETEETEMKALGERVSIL

[8] = target: T2, Serine/threonine-protein kinase D1 (Homo sapiens); settings: at 10 µM
[9] = target: T3, Serine/threonine-protein kinase D2 (Homo sapiens) (UniProt Q9BZL6); settings: at 1 µM
T3 sequence (whole entry): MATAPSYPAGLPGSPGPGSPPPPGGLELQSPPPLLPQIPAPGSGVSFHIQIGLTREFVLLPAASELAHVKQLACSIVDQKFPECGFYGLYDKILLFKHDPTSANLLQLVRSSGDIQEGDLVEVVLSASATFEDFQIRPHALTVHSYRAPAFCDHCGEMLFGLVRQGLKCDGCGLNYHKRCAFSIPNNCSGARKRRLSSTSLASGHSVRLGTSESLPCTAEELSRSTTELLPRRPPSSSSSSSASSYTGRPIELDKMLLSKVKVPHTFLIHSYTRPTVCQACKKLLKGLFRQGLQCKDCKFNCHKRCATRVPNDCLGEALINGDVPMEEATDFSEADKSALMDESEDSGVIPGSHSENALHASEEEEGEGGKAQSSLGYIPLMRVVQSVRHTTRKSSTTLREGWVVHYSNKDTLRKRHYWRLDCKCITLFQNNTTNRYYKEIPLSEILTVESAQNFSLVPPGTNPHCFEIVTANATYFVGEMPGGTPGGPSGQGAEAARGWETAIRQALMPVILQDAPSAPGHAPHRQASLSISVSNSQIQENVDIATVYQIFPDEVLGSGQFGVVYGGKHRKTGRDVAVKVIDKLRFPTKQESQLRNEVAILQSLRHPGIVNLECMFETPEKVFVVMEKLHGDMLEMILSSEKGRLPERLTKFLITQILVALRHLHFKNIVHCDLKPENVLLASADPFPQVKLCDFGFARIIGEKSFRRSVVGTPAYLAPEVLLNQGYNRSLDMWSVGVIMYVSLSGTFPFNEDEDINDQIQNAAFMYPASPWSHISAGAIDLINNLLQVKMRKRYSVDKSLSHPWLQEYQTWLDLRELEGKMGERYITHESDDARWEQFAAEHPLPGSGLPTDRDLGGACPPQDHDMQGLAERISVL

[10] = target: T3, Serine/threonine-protein kinase D2 (Homo sapiens); settings: at 10 µM

Chain of Protein kinase C eta type (Homo sapiens) (P24723 whole entry): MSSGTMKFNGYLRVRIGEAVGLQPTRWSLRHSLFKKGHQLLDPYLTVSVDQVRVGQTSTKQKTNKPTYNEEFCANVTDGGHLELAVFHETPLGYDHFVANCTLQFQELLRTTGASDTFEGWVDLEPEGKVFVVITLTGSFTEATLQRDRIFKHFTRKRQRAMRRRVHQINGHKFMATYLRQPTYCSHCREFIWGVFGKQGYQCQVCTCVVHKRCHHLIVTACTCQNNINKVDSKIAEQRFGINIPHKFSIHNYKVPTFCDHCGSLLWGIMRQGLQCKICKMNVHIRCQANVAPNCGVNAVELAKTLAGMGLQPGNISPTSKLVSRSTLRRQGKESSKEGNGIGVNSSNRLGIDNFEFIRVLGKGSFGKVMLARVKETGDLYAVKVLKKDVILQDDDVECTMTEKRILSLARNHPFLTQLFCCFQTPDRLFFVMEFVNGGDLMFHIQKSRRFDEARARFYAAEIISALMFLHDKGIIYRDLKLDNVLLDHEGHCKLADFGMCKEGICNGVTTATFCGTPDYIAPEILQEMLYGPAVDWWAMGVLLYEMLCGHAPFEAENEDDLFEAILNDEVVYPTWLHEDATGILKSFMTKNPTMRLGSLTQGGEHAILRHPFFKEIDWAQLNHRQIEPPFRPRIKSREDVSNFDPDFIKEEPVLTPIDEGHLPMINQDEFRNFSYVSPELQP
Chain of Protein kinase C theta type (Homo sapiens) (Q04759 whole entry, looked up): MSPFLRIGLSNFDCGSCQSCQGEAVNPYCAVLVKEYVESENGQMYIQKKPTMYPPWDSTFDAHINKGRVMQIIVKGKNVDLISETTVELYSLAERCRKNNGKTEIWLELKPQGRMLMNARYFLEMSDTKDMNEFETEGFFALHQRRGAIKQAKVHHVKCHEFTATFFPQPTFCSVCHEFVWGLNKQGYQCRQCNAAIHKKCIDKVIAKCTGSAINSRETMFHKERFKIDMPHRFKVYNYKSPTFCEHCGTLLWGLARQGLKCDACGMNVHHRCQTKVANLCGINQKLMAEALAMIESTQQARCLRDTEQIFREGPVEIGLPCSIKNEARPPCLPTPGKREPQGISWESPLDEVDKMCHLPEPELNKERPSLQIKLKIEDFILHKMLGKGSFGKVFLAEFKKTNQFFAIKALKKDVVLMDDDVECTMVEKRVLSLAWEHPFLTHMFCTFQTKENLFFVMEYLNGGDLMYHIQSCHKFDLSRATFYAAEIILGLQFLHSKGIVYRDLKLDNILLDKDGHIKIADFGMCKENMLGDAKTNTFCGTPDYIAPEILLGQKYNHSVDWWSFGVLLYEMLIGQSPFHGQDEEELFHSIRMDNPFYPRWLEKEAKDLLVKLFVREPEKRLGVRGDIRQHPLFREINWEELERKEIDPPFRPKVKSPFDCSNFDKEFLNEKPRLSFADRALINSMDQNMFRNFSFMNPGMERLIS

Structure (SMILES) | residual activity [1] [%] | residual activity [2] [%] | residual activity [3] [%] | residual activity [4] [%] | residual activity [5] | residual activity [6] [%] | residual activity [7] [%] | residual activity [8] [%] | residual activity [9] [%] | residual activity [10] [%]
CO[C@H]1C[C@@H]2CC[C@@H](C)[C@@](O)(O2)C(=O)C(=O)N2CCCC[C@H]2C(=O)O[C@H]([C@H](C)C[C@@H]2CC[C@@H](O)[C@H](OC)C2)CC(=O)[C@H](C)/C=C(\C)[C@@H](O)[C@@H](OC)C(=O)[C@H](C)C[C@H](C)/C=C/C=C/C=C/1C | 93 | 76 | 94 | 113 | 89% (inactive) | 77 | 93 | 97 | 102 | 107
O=C(O)c1ccc2c3c1cccc3c(=O)n1c3ccccc3nc21 | 76 | 84 | 109 | 107 | 105% (inactive) | 92 | 110 | 57 | 101 | 84
Nc1n[nH]c2nnc(-c3c(-c4ccccc4)nn4ccccc34)cc12 | 56 | 19 | 47 | 16 | 115% (inactive) | 100 | 56 | 12 | 96 | 49
O=c1cc(-c2cccc3c2Sc2ccccc2S3)oc(N2CCOCC2)c1 | 107 | 101 | 97 | 91 | 117% (inactive) | 102 | 86 | 80 | 106 | 103
COc1cccc(-c2cc(=O)c3ccccc3o2)c1N | 101 | 94 | 92 | 97 | 114% (inactive) | 108 | 85 | 95 | 110 | 97
Cn1cnc2cc3c(Nc4cccc(Br)c4)ncnc3cc21 | 93 | 91 | 99 | 100 | 103% (inactive) | 76 | 94 | 82 | 97 | 116
COc1ccc(CNc2nc(N(CCO)CCO)nc3c2ncn3C(C)C)cc1 | 83 | 83 | 4 | 5 | 112% (inactive) | 108 | 91 | 71 | 101 | 93
NC(=O)c1ccc2[nH]c(-c3ccc(Oc4ccc(Cl)cc4)cc3)nc2c1 | 86 | 80 | 85 | 105 | 107% (inactive) | 96 | 109 | 79 | 99 | 84
Cc1nc(-c2ccccc2)c(-c2ccncc2)o1 | 101 | 90 | 107 | 103 | 108% (inactive) | 103 | 113 | 80 | 103 | 94
CCC(=O)Nc1ccc2ncnc(Nc3cccc(Br)c3)c2c1 | 85 | 82 | 96 | 95 | 100% (inactive) | 101 | 85 | 82 | 105 | 112
O=Nc1c(-c2c(O)[nH]c3ccccc23)[nH]c2ccccc12 | 91 | 83 | 81 | 55 | 96% (inactive) | 105 | 113 | 65 | 109 | 98
Oc1c2ccccc2c2c3c(cccc13)N=N2 | 86 | 82 | 90 | 76 | 117% (inactive) | 107 | 32 | -1 | 92 | 36
CO[C@H]1[C@@H](OC)C[C@H](C)[C@@H](OC)C2=CC(=O)C=C(NC(=O)/C(C)=C/C=C/[C@H](OC)[C@@H](OC(N)=O)/C(C)=C/[C@@H]1C)C2=O | 118 | 83 | 100 | 98 | 92% (inactive) | 71 | 119 | 102 | 102 | 110
CCOc1cc2ncnc(Nc3cccc(Br)c3)c2cc1OCC | 82 | 88 | 116 | 106 | 87% (inactive) | 95 | 101 | 54 | 104 | 113
Oc1n[nH]c2nnc(-c3c(-c4ccccc4)nn4ccccc34)cc12 | 78 | 89 | 81 | 75 | 104% (inactive) | 103 | 89 | 71 | 104 | 98
O=[N+]([O-])c1ccc(-c2nc(-c3ccc(F)cc3)c(-c3ccncc3)[nH]2)cc1 | 95 | 68 | 91 | 68 | 110% (inactive) | 109 | 64 | 52 | 100 | 94
